Screening results from PubChem BioAssay.
IL1B secr inh = qHTS for Inhibitors of Inflammasome Signaling: IL-1-beta AlphaLISA Primary Screen; THP-1 LPS/ATP IL-1B secretion, AlphaLISA, 16 h; active compounds read low; activity change, % at 57.5 µM; 360,000 tested, 4.7% active; in the data active means activity change below about -50%; inconclusive means mostly about -30% to -49%
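Secreted IL-1B measured by AlphaLISA bead assay after 16 h compound exposure of THP-1 cells; compounds (final up to 57.5 uM) added 1 h before LPS (250 ng/mL) and ATP (1.25 mM) stimulation; lower signal means less secretion.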
ELG1 repair inh = qHTS screen for small molecules that inhibit ELG1-dependent DNA repair in human embryonic kidney (HEK293T) cells expressing luciferase-tagged ELG1; Potency, µM (top dose mostly 46.1 µM), for inactives: at the top dose activity change, negative = inhibition, hits mostly inhibitors; HEK293T ELG1-luciferase reporter, luminescence, 16 h; DNA damage induced by 5-fluorouridine; 330,000 tested, 2.3% active; further: potency means the concentration at half of the fitted maximal effect; nearly all actives have a fitted effect of over 55% in size
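5-Fluorouridine DNA damage + compound/DMSO, 2,000 cells/well, 16 h, 37 °C/5% CO2. ONE-Glo, 30 min RT, luminescence. Readout = decrease in reporter signal.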
TDP1 inh = qHTS Assay for Inhibitors of Tyrosyl-DNA Phosphodiesterase (TDP1). recombinant TDP1, AlphaScreen DNA substrate cleavage. Potency, µM (highest dose often 130 µM), for inactives: at the highest dose activity change, negative = inhibition, actives largely listed as inhibitors. Tyrosyl-DNA phosphodiesterase 1 (Homo sapiens), Q9NUW8. 350,000 tested, 0.28% active; further: potency means the concentration at half of the fitted maximal effect; nearly all actives have a fitted effect of over 40% in size
Target sequence (Q9NUW8 whole entry, looked up): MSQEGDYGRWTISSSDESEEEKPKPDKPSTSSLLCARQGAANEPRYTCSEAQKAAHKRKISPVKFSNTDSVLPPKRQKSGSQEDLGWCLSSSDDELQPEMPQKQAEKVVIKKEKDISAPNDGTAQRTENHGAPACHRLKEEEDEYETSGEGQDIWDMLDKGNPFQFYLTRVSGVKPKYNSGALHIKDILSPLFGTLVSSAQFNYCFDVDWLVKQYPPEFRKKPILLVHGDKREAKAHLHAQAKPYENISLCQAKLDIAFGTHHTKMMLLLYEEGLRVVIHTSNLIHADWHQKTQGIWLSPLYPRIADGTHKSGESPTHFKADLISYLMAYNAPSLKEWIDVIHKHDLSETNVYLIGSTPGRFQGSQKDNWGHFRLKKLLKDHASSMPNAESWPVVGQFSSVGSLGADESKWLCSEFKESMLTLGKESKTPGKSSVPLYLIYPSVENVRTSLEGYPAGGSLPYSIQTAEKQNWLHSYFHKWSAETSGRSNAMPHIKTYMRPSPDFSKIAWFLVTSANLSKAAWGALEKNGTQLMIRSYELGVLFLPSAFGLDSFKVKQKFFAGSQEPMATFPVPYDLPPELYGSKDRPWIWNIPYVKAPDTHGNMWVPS
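Recombinant E. coli-expressed Tdp1 (1 nM) preincubated with compound 15 min at RT, then 5'-biotin/3'-phosphotyrosine-FITC DNA substrate (15 nM) added for 5 min. AlphaScreen beads (10 ug/ml) added, 10 min RT; tyrosine-FITC cleavage read as signal loss.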
DT40 TDP1 no CPT = qHTS for Inhibitors of human tyrosyl-DNA phosphodiesterase 1 (TDP1): qHTS in cells in absence of CPT; DT40 Tdp1-/- hTDP1 cells, no CPT, ATP luminescence, 48 h; Potency, µM (highest dose often 46.2 µM), inactives show at the top dose activity change, negative = growth inhibition, actives largely listed as inhibitors; 420,000 tested, 15% active; AID 686978, 2013; further: potency means the concentration at half of the fitted maximal effect; nearly all actives have a fitted effect of over 55% in size
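DT40 Tdp1-/-;hTDP1 cells, no CPT (DMSO vehicle only), 400 cells/well; compounds pin-transferred; ≥48 hr, 37 °C; CellTiter-Glo 30 min RT dark, luminescence read.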
Giardia kill = Small Molecules that selectively kill Giardia lamblia: qHTS. 340,000 tested, 0.15% active. activity change, % at 7.66 µM, hits read low. Giardia lamblia trophozoite viability; in the data active means activity change below about -80%; inconclusive means between about -30% and that limit;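 further: parasites exposed to compound for two days anaerobically before the ATP read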
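Media and compound were dispensed first, then trophozoites at 100 cells/well; plates sat 48 hrs at 37 deg C without oxygen before ATP luminescence reagent was added and read after 15-30 min at room temperature.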
TDP1 cell CPT = qHTS for Inhibitors of human tyrosyl-DNA phosphodiesterase 1 (TDP1): qHTS in cells in presence of CPT; 420,000 tested, 12% active; chicken DT40 Tdp1-/-;hTDP1 cells + 20 nM CPT, ATP luminescence, 48 h; Potency, µM (doses to about 46.2 µM), inactives show at the top dose activity change, negative = growth inhibition, hits mostly inhibitors; AID 686979, 2013; further: potency means the concentration at half of the fitted maximal effect; nearly all actives have a fitted effect of over 55% in size
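Chicken DT40 Tdp1-/- cells stably complemented with human TDP1 were seeded at 400 cells/well in medium containing 20 nM camptothecin, exposed to pin-transferred compounds, and grown at 37 °C for at least 48 hr. Viability was read as ATP luminescence.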
Numbers without * were called inactive; u = inconclusive; x = not tested or not shown; ! = not confirmed by another sample; [ ] = another dose, or the depositor's remark. In the library only some 19% were active in any assay of this set; here they are far more common. Unless noted, the call rests on the fitted dose curve; in most records, active means well fitted curve in the direction sought with a large enough effect; inconclusive means small, poorly fitted or top-dose-only effect, or another doubt; inactive means no such curve, though single readings can be large; an effect the other way counts as inactive or inconclusive. On the % scale 0 is the no-effect control and ±100 the full control effect.

SMILES	IL1B secr inh	ELG1 repair inh	TDP1 inh	DT40 TDP1 no CPT	Giardia kill	TDP1 cell CPT
O=CNc1ccc2c(c1)Cc1cc([N+](=O)[O-])ccc1-2	-55*	x	x	13µM*	u	u
CCCc1nc2ccccc2c(C(=O)OCC(=O)Nc2cccc(S(=O)(=O)N3CCOCC3)c2)c1CC	-10	26µM*	3%	u	18	12µM*
Cc1cc(C)cc(N(CCC#N)C(=O)CSc2nc3ccccc3c(=O)[nH]2)c1	-26	0%	0%	u	-4	-7%
Cc1cc(NC(=O)c2ccco2)cc(-c2nc3cc(Cl)ccc3o2)c1O	x	x	7%	12µM*	x	18µM*
CCOc1ccccc1CNC(=O)CCn1ccc2cc(S(=O)(=O)N3CCCCC3)ccc21	3	1%	3%	29µM*	14	16µM*
O=C(NCCc1ccccn1)c1ccc(OC(F)F)cc1	-6	u	3%	-6%	3	-15%
CCN(CC)CCCNC(=S)N1CCN(c2nc3ccccc3n2CC)CC1	-19	4%	x	1%	3	33%
O=C(C(=O)N(Cc1ccccc1)Cc1ccccc1)c1c(-c2ccccc2)[nH]c2ccccc12	u	x	x	21µM*	u	10µM*
CCCCCCSc1cc(-c2nc3cnccn3c2NCc2ccccc2)ccc1OC	0	u	-8%	u	2	u
Cc1ccc(Cn2c(CNC(=O)c3ccccc3Br)nc3cccnc32)cc1	x	x	5%	16µM*	x	u
COc1ccc(C(c2c(NC(=O)c3ccco3)sc(C)c2C)N2CCOCC2)cc1OC (stereo unspecified)	-10	2%	8%	u	-21	-28%
COc1cc(SC)ccc1C(=O)Nc1ccncc1	u	-2%	0%	13µM*	-12	16µM*
COc1ccc(Cl)cc1NC(=O)CN1C(=O)NC(Cc2c[nH]c3ccccc23)C1=O (stereo unspecified)	-57*	u	5%	u	-4	u
Nc1ccn([C@@H]2O[C@H](CNCc3cc(Cl)ccc3OCc3ccc(Cl)cc3)[C@@H](O)[C@H]2O)c(=O)n1	u	x	x	-24%	x	-8%
Cc1cnc(CNc2ncncc2-c2ccccc2C(F)(F)F)cn1	x	x	40µM*	-28%	x	u
CCCS(=O)(=O)c1c(S(=O)(=O)CCC)c2cc(C(C)(C)C)ccn2c1C(=O)c1ccc(C)cc1	x	x	6%	15µM*	x	23µM*
CC1=C(C(=O)OCCOc2ccccc2)C(c2ccsc2)NC(=O)N1C (stereo unspecified)	-23	23µM*	8%	21µM*	-28	u
O=C1NC(Cc2ccccc2)c2nc3ccc(F)cc3c(=O)n2-c2cc3ccccc3cc21 (stereo unspecified)	-22	x	x	5.2µM*	x	5.2µM*
CC(=O)c1cccc(NC(=O)C(C)n2c(=O)cc(-c3ccccc3)c3c(C)nn(C)c32)c1 (stereo unspecified)	x	x	7%	u	x	u
COc1cccc(-n2ccnc2SCC(=O)Nc2cccc3ccccc23)c1	x	x	9%	u	x	u
N#Cc1ccc(CN2CCN(c3ccc(S(=O)(=O)N4CCCC4)cn3)CC2)cc1	0	5%	1%	-10%	25	-30%
CCON1C(=O)C(C)(C)N(OCC)C(=O)C1(C)C	22	2%	x	12µM*	-5	u
CCOc1ccc(N(CC(=O)NC2CCCCC2)C(=O)CCC(=O)Nc2ccccn2)cc1	-12	-1%	10%	-15%	-7	-3%
CCN(C(=O)c1nn(-c2ccc(C)cc2)c(=O)c2c1c1ccccc1n2C)c1ccc(F)cc1	x	x	5%	13µM*	x	u
CCOc1ccc(CCNC(=O)c2ccc(OCc3c(C)noc3C)cc2)cc1OCC	2	u	3%	21µM*	14	26µM*
SMILES	IL1B secr inh	ELG1 repair inh	TDP1 inh	DT40 TDP1 no CPT	Giardia kill	TDP1 cell CPT
CS(=O)(=O)N1CCC(C(=O)Nc2cccc([N+](=O)[O-])c2)CC1	-10	-8%	3%	1%	10	-11%
COc1ccc(OCC(=O)Nc2ccc3c(c2)nc(CCNC(=O)c2ccco2)n3C)cc1	x	x	6%	5%	x	-5%
COc1ccc(OC)c(S(=O)(=O)N2CCCC(C(=O)NC3CC3)C2)c1 (stereo unspecified)	4	x	x	u	1	u
CC1(C)Cc2c(sc3c2c(=N)n(Cc2ccco2)c(=O)n3Cc2ccc(Cl)cc2)CO1	u	5.8µM*	0%	u	-3	-110%
Cc1ccc(S(=O)(=O)NCCC(=O)Nc2nccs2)cc1	-64*	0%	0%	-14%	-11	13%
COc1cc2c3nnc(-c4ccccc4)c-3cn(Cc3ccc(F)cc3)c2cc1OC	-192*	-11%	6%	15µM*	-8	8.2µM*
Cc1ccc([N+](=O)[O-])cc1-c1ccc(/C=C(\C#N)c2[nH]nc(N)c2C#N)o1	u	u	-8%	13µM*	-9	u
c1ccc(-c2noc(CSc3nnnn3-c3ccccc3)n2)cc1	5	-2%	-7%	u	-5	-14%
COc1ccc(C(=O)N(Cc2ccco2)Cc2ccc(C)o2)cc1	x	x	9%	21µM*	x	21µM*
O=C(OCc1cn([C@H]2CN(C(=O)c3cccs3)[C@@H](c3ccccc3)C[C@@H]2O)nn1)c1ccccc1	21	x	x	15µM*	x	u
C[C@H](CO)NC(=O)[C@H](C)[C@H]1C[C@]1(C)[C@H](NC(=O)OCc1ccccc1)c1ccccc1	-1	0%	1%	u	9	u
CCOC(=O)c1cc(-c2ccncc2)nc2c1c(C)nn2C	u	u	-4%	18µM*	10	u
